Results: paper PMC11062922 (Nature Chemical Biology, 2023)

What was measured:
[1] = system: ADCK5; conditions: read-out: apparent Kd; compound concentrations:100 nM and 1000 nM (sheet 'Lestaurtinib' of Supplementary Table 1),run:Lestaurtinib_02443_R1,Plate:MR009; n = 1
[2] = system: BMPR1B; conditions: read-out: apparent Kd; compound concentrations:100 nM and 1000 nM (sheet 'Lestaurtinib' of Supplementary Table 1),run:Lestaurtinib_02496_R2,Plate:MR013; n = 1
[3] = system: CSNK2A1;CSNK2A3; conditions: read-out: apparent Kd; compound concentrations:100 nM and 1000 nM (sheet 'Lestaurtinib' of Supplementary Table 1),run:Lestaurtinib_02422_R1,Plate:MR006; n = 1
[4] = system: EPHB4; conditions: read-out: apparent Kd; compound concentrations:100 nM and 1000 nM (sheet 'Lestaurtinib' of Supplementary Table 1),run:Lestaurtinib_02487_R1,Plate:MR012; n = 1
[5] = system: FGFR1; conditions: read-out: apparent Kd; compound concentrations:100 nM and 1000 nM (sheet 'Lestaurtinib' of Supplementary Table 1),run:Lestaurtinib_02487_R1,Plate:MR012; n = 1
[6] = system: GRK6; conditions: read-out: apparent Kd; compound concentrations:100 nM and 1000 nM (sheet 'Lestaurtinib' of Supplementary Table 1),run:Lestaurtinib_02339_R2,Plate:MR001; n = 1
[7] = system: GSK3A; conditions: read-out: apparent Kd; compound concentrations:100 nM and 1000 nM (sheet 'Lestaurtinib' of Supplementary Table 1),run:Lestaurtinib_02487_R1,Plate:MR012; n = 1
[8] = system: GSK3B; conditions: read-out: apparent Kd; compound concentrations:100 nM and 1000 nM (sheet 'Lestaurtinib' of Supplementary Table 1),run:Lestaurtinib_02487_R1,Plate:MR012; n = 1
[9] = system: HCK; conditions: read-out: apparent Kd; compound concentrations:100 nM and 1000 nM (sheet 'Lestaurtinib' of Supplementary Table 1),run:Lestaurtinib_02422_R1,Plate:MR006; n = 1
[10] = system: HSP90B1; conditions: read-out: apparent Kd; compound concentrations:100 nM and 1000 nM (sheet 'Lestaurtinib' of Supplementary Table 1),run:Lestaurtinib_02606_R3,Plate:MR019; n = 1
[11] = system: LCK; conditions: read-out: apparent Kd; compound concentrations:100 nM and 1000 nM (sheet 'Lestaurtinib' of Supplementary Table 1),run:Lestaurtinib_02487_R1,Plate:MR012; n = 1
[12] = system: LYN; conditions: read-out: apparent Kd; compound concentrations:100 nM and 1000 nM (sheet 'Lestaurtinib' of Supplementary Table 1),run:Lestaurtinib_02487_R1,Plate:MR012; n = 1
[13] = system: MAP4K3; conditions: read-out: apparent Kd; compound concentrations:100 nM and 1000 nM (sheet 'Lestaurtinib' of Supplementary Table 1),run:Lestaurtinib_03172_R3,Plate:MR031; n = 1
[14] = system: MAPK14; conditions: read-out: apparent Kd; compound concentrations:100 nM and 1000 nM (sheet 'Lestaurtinib' of Supplementary Table 1),run:Lestaurtinib_02422_R1,Plate:MR006; n = 1
[15] = system: MERTK; conditions: read-out: apparent Kd; compound concentrations:100 nM and 1000 nM (sheet 'Lestaurtinib' of Supplementary Table 1),run:Lestaurtinib_02766_R2,Plate:MR027; n = 1
[16] = system: MET; conditions: read-out: apparent Kd; compound concentrations:100 nM and 1000 nM (sheet 'Lestaurtinib' of Supplementary Table 1),run:Lestaurtinib_02724_R1,Plate:MR021; n = 1
[17] = system: PRKACG; conditions: read-out: apparent Kd; compound concentrations:100 nM and 1000 nM (sheet 'Lestaurtinib' of Supplementary Table 1),run:Lestaurtinib_02422_R1,Plate:MR006; n = 1
[18] = system: PRKAR2A; conditions: read-out: apparent Kd; compound concentrations:100 nM and 1000 nM (sheet 'Lestaurtinib' of Supplementary Table 1),run:Lestaurtinib_02364_R2,Plate:MR002; n = 1
[19] = system: PRKDC; conditions: read-out: apparent Kd; compound concentrations:100 nM and 1000 nM (sheet 'Lestaurtinib' of Supplementary Table 1),run:Lestaurtinib_02422_R1,Plate:MR006; n = 1
[20] = system: RPS6KB1; conditions: read-out: apparent Kd; compound concentrations:100 nM and 1000 nM (sheet 'Lestaurtinib' of Supplementary Table 1),run:Lestaurtinib_02766_R3,Plate:MR027; n = 1

Q: How did the potency estimated from few doses [1] turn out when Lestaurtinib was run?
A: The potency estimated from few doses was 2240 nM.

Q: What about the potency estimated from few doses [2] of the same substance?
A: The potency estimated from few doses was 737 nM.

Q: What about the potency estimated from few doses [3] of the same substance?
A: Its potency estimated from few doses is 1810 nM.

Q: What about the potency estimated from few doses [4] of the same substance?
A: The potency estimated from few doses was 207 nM.

Q: What about the potency estimated from few doses [5] of the same substance?
A: The potency estimated from few doses was 1150 nM.

Q: And the potency estimated from few doses [6]?
A: The potency estimated from few doses was 2090 nM.

Q: What about the potency estimated from few doses [7] of the same substance?
A: Its potency estimated from few doses is 175 nM.

Q: And the potency estimated from few doses [8]?
A: Its potency estimated from few doses is 295 nM.

Q: What about the potency estimated from few doses [9] of the same substance?
A: Its potency estimated from few doses is 1300 nM.

Q: What about the potency estimated from few doses [10] of the same substance?
A: The potency estimated from few doses was 979 nM.

Q: And the potency estimated from few doses [11]?
A: The potency estimated from few doses was 550 nM.

Q: What about the potency estimated from few doses [12] of the same substance?
A: Its potency estimated from few doses is 808 nM.

Q: What about the potency estimated from few doses [13] of the same substance?
A: The potency estimated from few doses was 2110 nM.

Q: And the potency estimated from few doses [14]?
A: Its potency estimated from few doses is 1150 nM.

Q: What about the potency estimated from few doses [15] of the same substance?
A: The potency estimated from few doses was 1410 nM.

Q: What about the potency estimated from few doses [16] of the same substance?
A: Its potency estimated from few doses is 2150 nM.

Q: And the potency estimated from few doses [17]?
A: Its potency estimated from few doses is 769 nM.

Q: What about the potency estimated from few doses [18] of the same substance?
A: The potency estimated from few doses was 979 nM.

Q: What about the potency estimated from few doses [19] of the same substance?
A: Its potency estimated from few doses is 1210 nM.

Q: What about the potency estimated from few doses [20] of the same substance?
A: Its potency estimated from few doses is 1570 nM.
